BoNT-F LC inh = BoNT/F light chain protease inhibitors, primary screen, biochemical, flow cytometry, MLPCN library. Multiplex microsphere protease cleavage assay. inhibition, % at 10 µM. actives 0.22% (n = 360,000); in the data active = inhibition above about 35%, passing the limit was not always enough; inconclusive = no clear call, values can overlap the other calls
PriA SSB inh = inhibitors of Klebsiella pneumoniae PriA binding to SSB C-terminal tail, primary screen, biochemical, AlphaScreen. PriA–SSB C-terminal tail interaction (Klebsiella pneumoniae). AlphaScreen SSBct-PriA binding, biotinylated peptide. inhibition, % at 33 µM. actives 0.6% (n = 430,000); in the data active = inhibition mostly above about 37%, no sharp cut-off; inactive = mostly below about 20%
Autofluor counter = counter-screen for toxin protease inhibitors: compound fluorescence; compound autofluorescence counterscreen, microsphere flow cytometry; hits give high values; actives 3.1% (n = 360,000); fluorescence intensity (no concentration beside the values); in the data active = fluorescence intensity above about 16000; inconclusive = no clear call, values can overlap the other calls
Anthrax LF inh2 = Bacillus anthracis LF protease inhibitors, primary screen, biochemical, multiplex microsphere, MLPCN library; Lethal factor (Bacillus anthracis), P15917; multiplex microsphere protease cleavage assay; inhibition, % at 10 µM; actives 0.12% (n = 360,000); AID 588501, 2011
BoNT A protease = BoNT/A light chain protease inhibitors, primary screen, biochemical, flow cytometry, MLPCN library. multiplex microsphere protease substrate cleavage. inhibition, % at 10 µM. actives 0.17% (n = 360,000)
Numbers stand for hits; 0 = inactive; ? = inconclusive; - = no result given; ! = not confirmed by another sample. Hits are enriched below; roughly 3.1% of the tested compounds scored in any of these assays. Rule as the data show it, unless noted: active = inhibition above about 30%; inconclusive = no clear call, values can overlap the other calls; inactive = below that.

SMILES	BoNT-F LC inh	PriA SSB inh	Autofluor counter	Anthrax LF inh2	BoNT A protease
COCc1cc(C)nc(N2CCN(c3ccccc3)CC2)c1C#N	0	0	23159	0	0
COc1ccc(-c2nc(CCNC(=O)COc3ccccc3)cs2)cc1OC	-	0	-	-	-
COc1cc2nc(CC(C)C)n(NC(=O)c3ccccc3)c(=O)c2cc1OC	0	0	22766	0	?
O=C(NCc1cccnc1)Nc1cccc(NC(=O)NCc2cccnc2)c1	0	0	27382	0	0
Cc1ccccc1CNC(=O)C(=O)NCCC1CCCCN1S(=O)(=O)c1ccc(F)cc1C (stereo not given)	-	0	-	-	-
O=C(CCSCCc1ccccn1)Nc1ccc(Cl)cn1	0	0	20129	0	?
Cc1ccc(/C=C2\CCOC2=O)cc1	35.3	0	0	0	0
Cc1nnc(N2CCCC(C(=O)NCc3ccccc3F)C2)c2nn(-c3ccccc3)c(C)c12 (stereo not given)	0	0	0	0	0
COc1ccc(/C(N)=N/OC(=O)Cc2ccccc2OC)cc1	0	-	21398	0	0
Cc1ccc(C(=O)NC2CC(C)(C)NC(C)(C)C2)cc1Cl	?	0	0	0	0
Cc1ccc(S(=O)(=O)N=S(C)C(C)C)cc1 (stereo not given)	-	0	-	-	-
COc1ccc(C2CC(c3ccccc3)Nc3nc(N)nn32)cc1 (stereo not given)	0	0	0	0	0
CC(=NCCCN1CCOCC1)c1c(O)[nH]c(=O)[nH]c1=O	0	0	20875	0	0
COc1ccc2c(c1)c(=O)oc1cc(OCC(=O)N3CCCC(C)C3)ccc12 (stereo not given)	0	0	0	0	0
O=C(CN1C(=O)N/C(=C\c2ccc(Cl)cc2)C1=O)Nc1ccccc1C(F)(F)F	-	0	-	-	-
COc1ccc(Nc2ccc(S(=O)(=O)N3CCCCC3)cc2[N+](=O)[O-])cc1Cl	0	49.3	0	0	0
Cc1ccc(NS(=O)(=O)N(C)C)cc1Cl	-	0	-	-	-
COc1ccc(Nc2nnc(SCc3cc([N+](=O)[O-])cc4c3OCOC4)s2)cc1	0	0	23675	0	0
CN(C)CCCN1C(=O)c2oc3ccccc3c(=O)c2C1c1cccs1 (stereo not given)	0	0	18317	0	0
COc1ccc(C(=O)NCc2ccccc2OC)cc1	0	0	21799	0	0
Cn1c(-c2ccccc2)n[nH]c1=S	0	0	0	0	0
c1ccc(-c2nnc3sc(CN4CCC5(CC4)OCCO5)cn23)cc1	0	0	20544	0	0
CN(C)CCOc1ncnc2c1oc1ccccc12	0	0	18425	0	0
NC(=NOC(=O)CCc1ccccc1)c1ccccc1Cl	-	0	-	-	-
O=C(Nc1ccccc1C(F)(F)F)C1CC(=O)N(c2ccccc2F)C1 (stereo not given)	0	0	21214	0	0
SMILES	BoNT-F LC inh	PriA SSB inh	Autofluor counter	Anthrax LF inh2	BoNT A protease
Cc1ccc(C)c(N2CCN(C(=O)c3cc4sccc4n3C)CC2)c1	0	0	22451	0	?
c1ccc(N2CCN(c3cnccn3)CC2)nc1	0	0	0	0	0
Cc1cc(N2CCN(C)CC2)nc2ccc(NC(=O)CCC(=O)NCCC3=CCCCC3)cc12	0	0	21266	0	0
COc1nc(OCC#N)nc(N2CCCCC2)n1	0	0	0	0	0
Cc1cc(NC(=O)COC(=O)C2CCN(S(=O)(=O)c3ccc(Cl)cc3)CC2)no1	0	0	0	0	0
COc1ccc(OC)c(C(=O)c2nc3c(n2O)CCCCC3)c1	0	0	23230	0	0
CCOC(=O)CNC(=O)CSc1nc2c(cnn2CCO)c(=O)[nH]1	-	0	-	-	-
COc1ccc(CSc2nnc(SCc3ccc([N+](=O)[O-])cc3)s2)cc1	0	0	23671	0	0
CCOc1ccc(-c2cc(C(=O)NCCCn3ccnc3)c3ccccc3n2)cc1	0	0	0	0	0
C/C(=N\O)c1ccc(N2C(=O)C3CC=C(Cl)CC3C2=O)cc1 (stereo not given)	0	-	16899	0	0
O=C(Nc1nc(-c2ccccc2)cs1)c1cccc([N+](=O)[O-])c1	0	0	20697	0	0
COCCN(Cc1ccoc1)C(=O)C1COc2ccccc2O1 (stereo not given)	-	0	-	-	-
CN(C)S(=O)(=O)c1ccc(C(=O)N2CCC(Oc3cccnn3)CC2)cc1	-	0	-	-	-
CC(=NCc1ccc(F)cc1)c1c(O)n(C)c(=O)n(C)c1=O	0	0	19909	0	?
COc1ccc(-c2csc(-c3ccccn3)n2)cc1	-	0	-	-	-
CNc1nc2c(=O)[nH]nc(-c3ccccc3)c2s1	-	0	-	-	-
COc1ccc(C2=NOC(C(=O)NCCCn3ccnc3)C2)cc1 (stereo not given)	0	0	0	0	0
CCOC(=O)c1c(C)oc2c1c(C(c1ccc(OC)cc1)N1CCOCC1)c(O)c1ccccc12 (stereo not given)	-	0	-	-	-
COC(=O)c1ccc(C(=O)Nc2nnc(-c3cccc(S(C)(=O)=O)c3)o2)cc1	-	0	-	-	-
COc1ccc(C(=O)c2nc3c(n2O)CCCCC3)cc1	0	0	0	0	0
COc1cc(OC)cc(C(=O)NC(=S)NCc2ccco2)c1	0	0	16948	0	?
O=C(Nc1nc(-c2nc3ccccc3s2)cs1)c1cc(=O)c2ccccc2o1	-	0	-	-	-
CC(NCc1cccc(Cl)c1Cl)C(O)c1ccccc1 (stereo not given)	0	116	0	0	0
COc1ccc(-c2cc(C(=O)NCCc3ccccc3)no2)cc1OC	0	0	20927	0	0
CC(C)c1ccc2oc(-c3ccc(NC(=O)c4ncn[nH]4)cc3)nc2c1	0	0	0	0	0
SMILES	BoNT-F LC inh	PriA SSB inh	Autofluor counter	Anthrax LF inh2	BoNT A protease
COc1ccc2[nH]c3c(=O)n(CCCCC(=O)N4CCC(C(N)=O)CC4)c(=S)[nH]c3c2c1	0	0	20373	0	?
CCn1c(C)c(C(C)=O)c(N2CCN(C(c3ccccc3)c3ccccc3)CC2)nc1=S	0	0	0	0	0
COC(=O)c1ccc2nc(NC(=O)Cc3ccc(Cl)s3)sc2c1	-	0	-	-	-
COc1ccc2c(c1)CCN(S(=O)(=O)CCNC(=O)CC(c1ccccc1)c1ccccc1)C2	-	0	-	-	-
COc1ccccc1N1CCN(C(=O)C2CCC(Cn3c(=S)[nH]c4ccccc4c3=O)CC2)CC1 (stereo not given)	0	0	17156	0	0
O=C(C[C@@H]1C/C=C/C[C@H](Cc2ccc(F)cc2)C(=O)OC[C@H]2CCCN2C1=O)N[C@H](CO)Cc1ccccc1	-	0	-	-	-
COc1ccc(-c2csc(NC(=O)c3cc(C)on3)n2)cc1	-	0	-	-	-
Cc1ccc(C(=O)NNC(=O)c2cc(OCC(F)(F)F)ccc2OCC(F)(F)F)cc1	0	0	21489	0	?
O=C(CSCc1ccccc1)NC1CCSC1=O (stereo not given)	0	0	23850	0	0
CC(C)[C@H](NC(N)=O)C(=O)NCCc1ccc(Cl)cc1	0	39	0	0	0
C=CCn1cc(C=NNc2nc3ccccc3[nH]2)c2ccccc21	-	61	-	-	-
Cc1ccc2sc(NNC(=O)c3c(F)cccc3F)nc2c1C	-	0	-	-	-
Cn1ccnc1SCC1CCN(C(=O)c2ccsc2)CC1	-	0	-	-	-
O=C(Nc1nnc(C2CCCO2)s1)c1ccccn1 (stereo not given)	-	110	-	-	-
